An excerpt weighted towards active compounds, which were near 2.7% of everything screened.
Tau FP inhib = qHTS for Inhibitors of Tau Fibril Formation, Fluorescence Polarization. K18 P301L tau heparin fibrillization, Alexa594 FP, 6 h. AID 1468, 2008. Potency, µM (titrated, usually from 57.7 µM), actives largely listed as inhibitors. 280,000 tested, 0.39% active. Microtubule-associated protein tau (Homo sapiens), P10636; also: nearly all actives have a fitted effect of over 55% in size
Target sequence (P10636 561-689 P618L limits assumed): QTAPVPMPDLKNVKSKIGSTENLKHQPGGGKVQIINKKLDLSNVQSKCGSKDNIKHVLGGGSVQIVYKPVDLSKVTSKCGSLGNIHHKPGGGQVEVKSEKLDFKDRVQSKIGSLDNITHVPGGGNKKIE
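Human tau K18 […] P301L fragment, 15 uM unlabeled plus 0.24 uM Alexa 594-labeled tau (final), with compound and 20 uM heparin in 100 mM sodium acetate pH 7; 6 hr at 37 C, then Alexa 594 FP read.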
Coupling enz = qHTS Assay for Inhibitors of Fructose-1,6-bisphosphate Aldolase from Giardia Lamblia: Coupling assay counterscreen; coupling enzyme system counterscreen, AmpLite Red fluorescence; activity change, negative = inhibition, % at 58.2 µM, hits read low; 290,000 tested, 0.67% active; AID 2472, 2010; in the data active = activity change below about -30%
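Counterscreen of the coupled detection system alone, without aldolase: glyceraldehyde-3-phosphate coupling enzymes plus AmpLite Red readout. Compounds at 57.5 uM final, 10 min RT preincubation, 20 min RT reaction, fluorescence 525/598 nm.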
Tau ThT inhib = qHTS for Inhibitors of Tau Fibril Formation, Thioflavin T Binding. Microtubule-associated protein tau (Homo sapiens), P10636. recombinant tau K18 P301L, heparin-induced fibrillization, ThT fluorescence. Potency, µM (titrated, usually from 57.4 µM), actives largely listed as inhibitors. 270,000 tested, 2.1% active. AID 1460, 2008; also: nearly all actives have a fitted effect of over 55% in size
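Tau K18 P301L fragment (15 uM unlabeled plus 0.24 uM Alexa 594-labeled) in 100 mM sodium acetate pH 7 with compound, fibrillization induced by 20 uM heparin for 6 hr at 37 C. Thioflavin T (30 uM) added, fluorescence read after 1 hr (ex 450, em 510 nm).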
Tau fluor cs = Counterscreen qHTS for Inhibitors of Tau Fibril Formation, Fluorescence Polarization; 280,000 tested, 0.93% active; tau K18 P301L (four-repeat tau fragment) Alexa594 fluorescence, heparin fibrillization; Potency, µM (doses to about 57.7 µM); also: nearly all actives have a fitted effect of over 55% in size
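Human K18 P301L tau (15 uM unlabeled plus 0.24 uM Alexa 594-labeled, final) in 100 mM sodium acetate pH 7 was mixed with compound and 20 uM heparin and incubated 6 hr at 37 C.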
Of the large screens only hits and unclear results are named; the others gave an inactive call; [ ] = remark or other dose. Unless noted, calls follow the shape of the dose curve; as a rule, active = well fitted curve in the direction sought with a large enough effect; inconclusive = small, poorly fitted or top-dose-only effect, or another doubt; inactive = no such curve, though single readings can be large; an effect the other way counts as inactive or inconclusive.

COc1ccc(OCC(O)CNc2ccc(Br)cc2)cc1 (configuration not stated)	Tau ThT inhib inconclusive, Tau fluor cs 17.8µM[quencher]
COc1cccc(CNC(=O)CSc2cc(C)[nH]c(=O)n2)c1	none (no result: Coupling enz)
CCOc1cc(C2CC(=O)N3CN(C4CCCCC4)CSC3=C2C#N)ccc1O (configuration not stated)	Tau FP inhib inconclusive, Coupling enz -35, Tau ThT inhib 14µM
COC(=O)CN1C(=O)C2(C(C#N)=C(N)Oc3c2c(C)nn3-c2ccccc2)c2ccccc21 (configuration not stated)	Tau FP inhib inconclusive, Coupling enz -50, Tau ThT inhib 28µM
Cc1ccc(SC2=C(Sc3ccc(C)cc3)C(=O)c3ccccc3C2=O)cc1	Tau FP inhib 14.1µM, Tau ThT inhib 3.16µM, Tau fluor cs 2.51µM[quencher]
CC1(C)Cc2c(C#N)c(N)sc(=S)c2CS1	Coupling enz -44, Tau ThT inhib 18µM, Tau fluor cs inconclusive
N#CC1=C(S)N(c2ccc(F)cc2)C(c2ccco2)NC1=O (configuration not stated)	Tau FP inhib inconclusive, Tau ThT inhib 40µM
O=C(C1CCN(S(=O)(=O)c2cccc3nonc23)CC1)N1CCN(c2ccccc2)CC1	none (no result: Coupling enz)
CC(=O)N1C(=O)/C(=C2\SC(=S)N(c3c(C)n(C)n(-c4ccccc4)c3=O)C2=O)c2ccccc21	Coupling enz -40, Tau ThT inhib inconclusive
CCNc1ncc2ncc(=O)n(C[C@H]3CCCO3)c2n1	none (no result: Tau FP inhib, Tau ThT inhib, Tau fluor cs)
CCOc1cc(Cl)c(S(=O)(=O)n2ccnc2)cc1Cl	none (no result: Coupling enz)
COc1ccc(CC(=O)c2c(O)cc(O)cc2O)cc1OC	Tau fluor cs inconclusive
COC(=O)c1ccc(N/C=C\C(=O)c2ccc3c(c2)OCO3)cc1	none
O=C(CCCSc1nc2ccccc2[nH]1)N1CCN(c2ccc([N+](=O)[O-])cc2)CC1	Tau ThT inhib 0.79µM
COc1ccc(/C=C/N(CCc2ccc(OC)c(OC)c2)C(=O)c2ccccn2)cc1	none
COc1cccc(/C=C/C(=O)Nc2ccc3nc(N4CCN(C)CC4)cc(C)c3c2)c1OC	Tau ThT inhib 5µM, Tau fluor cs 8.9µM[quencher] (no result: Coupling enz)
C[C@@H](NC(=O)/C(C#N)=C/c1ccc(O)c(O)c1)c1ccccc1	Tau ThT inhib inconclusive, Tau fluor cs inconclusive
O=C(c1cnccn1)N1CCC2(CCN(Cc3ccncc3)CC2)CC1	none (no result: Tau FP inhib, Tau ThT inhib, Tau fluor cs)
CC(=O)Nc1cccc(-c2nnc(SCC(=O)c3cc([N+](=O)[O-])ccc3Cl)o2)c1	Tau ThT inhib inconclusive, Tau fluor cs 20µM[quencher] (no result: Coupling enz)
Cc1cccc(C)c1NC(=O)Cn1c(=O)n(Cc2ccccc2Cl)c(=O)c2cccnc21	none (no result: Coupling enz)
CCOC(=O)c1sc2nc3c(SCCC(=O)O)cc(C(=O)c4cc(OC)ccc4O)cn3c(=O)c2c1C	Tau ThT inhib 25.1µM
COc1ccc(CCNc2oc(/C=C/c3ccc(OC)c(OC)c3)nc2C#N)cc1	Tau ThT inhib inconclusive, Tau fluor cs inconclusive (no result: Coupling enz)
CC(C)OCCCNC(=O)C(=O)Nc1c2c(nn1-c1ccccc1)CS(=O)(=O)C2	none (no result: Coupling enz)
O=C1c2c(O)ccc(O)c2C(=O)c2c(NCCNCCO)ccc(NCCNCCO)c21	Tau FP inhib inconclusive, Tau ThT inhib 8.9µM, Tau fluor cs 3.2µM[quencher]
O=C(O)CCCCCn1c(O)c(C=C2N=c3ccccc3=N2)sc1=S	Tau ThT inhib 13µM, Tau fluor cs inconclusive
N#C/C(=C\c1ccc(N2CCOCC2)o1)c1nc2ccccc2[nH]1	Coupling enz -48.9, Tau ThT inhib 7.94µM, Tau fluor cs inconclusive
COc1cc(/C=C2\SC(=Nc3ccccc3OC)NC2=O)ccc1O	none (no result: Tau FP inhib, Tau ThT inhib, Tau fluor cs)
Nc1c(Cl)cc2c(c1Oc1ccccc1)C(=O)c1ccccc1C2=O	Tau ThT inhib inconclusive, Tau fluor cs 14µM[quencher]
O=C(O)c1ccccc1NS(=O)(=O)c1ccc(NNC(=S)Nc2ccc(OC(F)F)cc2)c([N+](=O)[O-])c1	Tau FP inhib 25µM, Tau ThT inhib 7.1µM, Tau fluor cs 10µM[quencher]
N#CC1=C2SCN(C3CCCCC3)CN2C(=O)CC1c1ccc(Br)cc1 (configuration not stated)	Tau FP inhib inconclusive, Tau ThT inhib inconclusive (no result: Coupling enz)
O=C(CSc1ncc(-c2ccccc2)[nH]1)Nc1cccc(Br)c1	Tau FP inhib inconclusive, Tau ThT inhib inconclusive, Tau fluor cs 16µM[quencher] (no result: Coupling enz)
O=C(Nc1nnc(S(=O)(=O)N2CCCC2)s1)c1ccc(F)cc1	Tau ThT inhib inconclusive, Tau fluor cs inconclusive (no result: Coupling enz)
COc1ccc(Br)cc1/C=N/NC(=O)CNC(=O)C1COc2ccccc2O1 (configuration not stated)	Coupling enz -41 (no result: Tau FP inhib, Tau ThT inhib, Tau fluor cs)
CCOc1ccc(NC(=O)C(c2ccccn2)N(C(=O)CCl)c2ccc(OC)cc2)cc1 (configuration not stated)	Coupling enz -43

Source: PubChem (National Center for Advancing Translational Sciences (NCATS))
